Activity calls are given as the source filed them. No rule for the calls is given here.
target: Estrogen receptor (Homo sapiens) (UniProt P03372); assay: displacement of fluorescent estrogen from ERalpha – cell-based, Cos7 ERalpha-GFP, flow cytometry, primary screen (AID 1211); conditions: fluorescent ligand competition, at 10 µM, hits give high values;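 also: 0% = DMSO vehicle wells and 100% = no E2-Alexa633 signal left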
Sequence (P03372 whole entry, looked up): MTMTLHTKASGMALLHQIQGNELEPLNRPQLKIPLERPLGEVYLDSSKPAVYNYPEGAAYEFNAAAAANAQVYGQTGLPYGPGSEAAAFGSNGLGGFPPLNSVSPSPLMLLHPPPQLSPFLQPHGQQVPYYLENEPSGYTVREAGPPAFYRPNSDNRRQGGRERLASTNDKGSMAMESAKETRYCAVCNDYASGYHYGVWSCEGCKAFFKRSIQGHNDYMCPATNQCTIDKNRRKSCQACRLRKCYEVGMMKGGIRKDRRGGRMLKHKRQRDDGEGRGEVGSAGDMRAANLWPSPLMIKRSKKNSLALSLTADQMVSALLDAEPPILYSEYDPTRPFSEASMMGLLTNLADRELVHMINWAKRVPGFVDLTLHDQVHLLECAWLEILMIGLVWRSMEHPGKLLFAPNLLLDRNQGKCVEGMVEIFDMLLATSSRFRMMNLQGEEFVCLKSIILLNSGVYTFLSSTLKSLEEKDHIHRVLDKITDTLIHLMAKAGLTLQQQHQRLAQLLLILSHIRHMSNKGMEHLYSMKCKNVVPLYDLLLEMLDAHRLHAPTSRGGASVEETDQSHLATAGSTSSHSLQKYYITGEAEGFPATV

Row | SMILES | inhibition of ligand binding
1 | Nc1c(Cl)cc(Cl)cc1C(=O)OCC(=O)NC1CC1 | 52% (inactive)
2 | Cc1ccc(C(=O)NCC(=O)OCC(=O)c2c(N)n(C)c(=O)n(C)c2=O)s1 | 14% (inactive)
3 | COC(=O)c1cnn2c(C(F)(F)F)cc(-c3ccco3)nc12 | 0% (inactive)
4 | Cc1ccccc1NC(=O)CSc1nnc(-c2ccco2)c(-c2ccco2)n1 | 47% (active)
5 | CN(C)NC(=S)Nc1ccc2nc(-c3ccccn3)c(-c3ccccn3)nc2c1 | 11% (inactive)
6 | Oc1ccccc1-c1nnc(SCCN2CCOCC2)n1Cc1ccccc1 | 32% (inactive)
7 | O=C(/C=C/c1ccc(O)cc1)c1ccc(O)cc1O | 62% (inactive)
8 | O=C(O)c1ccc(Cl)c2c1C1C=CCC1C(c1ccccn1)N2 (stereo unspecified) | 43% (inactive)
9 | O=C1C2C3C=CC(C3)C2C(=O)N1c1cccc2cccnc12 (stereo unspecified) | 4% (inactive)
10 | C/C=C/COC(=O)c1[nH]c2c(c1C)C(=O)CC(c1ccco1)C2 (stereo unspecified) | 29% (inactive)
11 | Cc1ccc(-c2nn(-c3ccccc3)cc2/C=N/NC(=O)c2ccc(Br)o2)cc1 | 42% (inactive)
12 | COc1ccc(C2Nc3ccccc3C(=O)N2c2ccccc2)cc1CSc1ccccn1 (stereo unspecified) | 44% (inactive)
13 | Cc1cccc2cc(C(c3nnnn3C(C)(C)C)N(Cc3ccco3)CC3CCCO3)c(=O)[nH]c12 (stereo unspecified) | 31% (inactive)
14 | Cc1csc2nc(CCNS(=O)(=O)c3ccc4c(c3)OCCO4)cn12 | 38% (active)
15 | O=C1Nc2ccccc2SC(c2ccccc2)C1O (stereo unspecified) | 26% (inactive)
16 | C1=C(N2CCOCC2)/C(=C/c2nc3ccccc3[nH]2)CC1 | 50% (inactive)
